About 83,000 compounds went through this panel and 20% of them were active in at least one assay; those are over-represented in the sample as a whole.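 Single-concentration screen, 48 h exposure, 96-well plates. Endpoint: percent growth. Below 10 = active.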 A number with no mark means an inactive call. Activity calls are given as the source filed them.
Tests used:
Experiment in all cases: NCI-60 one-dose screen, 48 h (100 = growth as untreated, 0 = no growth, -100 = all killed)
Settings in all cases: 10 µM
K-562 leukemia = system: K-562 leukemia
MALME-3M melanoma = system: MALME-3M melanoma
MDA-MB-231 breast = system: MDA-MB-231 breast
RXF 393 renal = system: RXF 393 renal
SF-268 CNS = system: SF-268 CNS
SF-295 CNS = system: SF-295 CNS
SF-539 CNS = system: SF-539 CNS
UACC-257 melanoma = system: UACC-257 melanoma
M14 melanoma = system: M14 melanoma
HCT-15 colon = system: HCT-15 colon

SMILES | growth (K-562 leukemia) | growth (MALME-3M melanoma) | growth (MDA-MB-231 breast) | growth (RXF 393 renal) | growth (SF-268 CNS) | growth (SF-295 CNS) | growth (SF-539 CNS) | growth (UACC-257 melanoma) | growth (M14 melanoma) | growth (HCT-15 colon)
COc1cc(-c2cc(/C=C/C(=O)c3ccc(N)cc3)[nH]n2)cc(OC)c1OC | 10.9% | 58.3% | -2.03% (active) | -23.2% (active) | -9.2% (active) | 22.9% | -64.1% (active) | 29.2% | 34.8% | -22.3% (active)
N#CCCN1C/C(=C/c2ccccc2)C(=O)/C(=C/c2ccccc2)C1 | 2.2% (active) | -28.7% (active) | 13.9% | 50.3% | 24.7% | 26.3% | 76.1% | 56.2% | -9.82% (active) | -56.4% (active)
Cc1ccc(Nc2nnc(-c3cc(-c4ccncc4)n(-c4ccccc4)n3)s2)cc1 | 27% | 74.8% | 18.9% | 57.5% | 113% | 21.9% | 91.6% | 110% | 61.9% | 9.74% (active)
O=C(Nc1cccc(-n2cc(-c3ccncc3)c(-c3ccc(O)c(Cl)c3)n2)c1)Nc1ccc(Cl)c(Cl)c1 | 5.72% (active) | -27% (active) | -44.9% (active) | -26.2% (active) | 10.9% | -40.4% (active) | -19.8% (active) | -42.7% (active) | -50.3% (active) | 14.1%
Clc1cc2c(c(CSc3nc4ccccc4n4cccc34)c1)OCOC2 | 74.4% | 88.2% | 65.8% | 34.2% | 85.4% | 79.5% | 67.2% | 61.3% | 87.5% | 71.4%
O=C(N/N=C\c1cc(Cl)ccc1[N+](=O)[O-])c1ccco1 | 102% | 125% | 95% | 115% | 99.3% | 108% | 92.4% | 95% | 108% | 97%
CCCCOC(=O)Oc1ccc(C(=O)Oc2ccc(OCC)cc2)cc1 | 109% | 109% | 97.9% | 102% | 95.5% | 109% | 86.2% | 99.5% | 96.7% | 102%
CC(=O)OCc1cc(-c2nc3ccccc3[nH]c2=O)nn1-c1ccc(Cl)cc1 | 93.4% | 108% | 98.1% | 102% | 109% | 96.5% | 90.2% | 14.8% | 97.2% | 88%
COc1cc2cc3c(nc2cc1OC)CCN3Cc1ccc(NC(=O)Nc2ccc(F)cc2F)cc1 | 61.5% | 93.2% | 89% | 88.6% | 94.9% | 76.9% | 97.8% | 77.3% | 81.8% | 78.8%
OCC1OC(n2cnc3c(N/N=C\c4ccccn4)ncnc32)C(O)C1O (stereo not given) | 17.6% | -14.6% (active) | 42.5% | 33.4% | 21.5% | -1.12% (active) | 9.72% (active) | 38% | 8.81% (active) | 25.8%
CCC(=O)N1C/C(=C/c2ccc(Br)cc2)C(=O)/C(=C/c2ccc(Br)cc2)C1 | 0.563% (active) | -67.9% (active) | -46.7% (active) | -92.7% (active) | -38.5% (active) | -34.7% (active) | -81.2% (active) | -46.1% (active) | -76.6% (active) | -32.3% (active)
CC(=O)O[C@]1(C)CC[C@H]2[C@H](CNCCc3ccc(Cl)cc3)C(=O)O[C@@H]2C2=C(C)C(=O)C[C@H]21 | 79.4% | 84.2% | 90.5% | 115% | 91% | 105% | 106% | 76.4% | 88.4% | 88.4%
COc1cc(-c2nn3c(/C=C4/C(=O)Nc5ccccc54)c(-c4ccc(C)cc4)nc3s2)cc(OC)c1OC | 55.7% | -23.8% (active) | 50.6% | 63.7% | 15.9% | 74.1% | 81.8% | 34.4% | 42.9% | 58.9%
CN(C)CCCn1c(=O)c2ccccc2c2cnc3[nH]ccc3c21 | -10.9% (active) | -25.1% (active) | -11.2% (active) | 5.57% (active) | 21.1% | 12.4% | 30.3% | -20.6% (active) | -6.79% (active) | 10.5%
N#Cc1c(C#N)c(SSc2c(C#N)c(C#N)c(N)n2-c2ccccc2)n(-c2ccccc2)c1N | -17.7% (active) | 95.1% | 100% | 98.8% | 112% | 115% | 103% | 103% | 115% | 102%
O=C1/C(=C\c2ccc(F)cc2)CN(C(=O)c2ccccc2)C/C1=C\c1ccc(F)cc1 | 4.01% (active) | 8.3% (active) | -25.9% (active) | 26.6% | 26% | -3.21% (active) | 69.2% | 36.5% | 4.22% (active) | 1.64% (active)
N#Cc1cccc(OCc2nc(N)nc(N)c2-c2ccc(Cl)c(Cl)c2)c1 | 14.6% | 33.6% | 51.4% | 43.7% | 28.4% | -7% (active) | 22.6% | 11.1% | 23.2% | 17.7%
CCC(=O)N1C/C(=C/c2ccc(OC)cc2)C(=O)/C(=C/c2ccc(OC)cc2)C1 | 1.72% (active) | -9.29% (active) | 19.4% | -66.7% (active) | 24% | -5.17% (active) | 54.7% | 43.4% | -16.5% (active) | 4.21% (active)
CCCCC/C=C/C(=O)CCc1ccc(O)c(OC)c1 | 59.9% | 23% | 79.3% | 74.6% | 86.9% | 96.4% | 90.1% | 91.9% | 80.7% | 88.2%
COc1ccc(Oc2nc(NC3CCCC3)nc(Sc3ccc(OC)cc3)n2)cc1 | 53.3% | 69.6% | 50.1% | 74.1% | 55.6% | 67.4% | 83.4% | 87.3% | 87.6% | 43.9%
NC(=O)c1ccc(-c2cccc3c(=O)nc(N4CCOCC4)oc23)cc1 | 110% | 85.4% | 91.9% | 104% | 93.8% | 93.9% | 102% | 104% | 97.8% | 102%
C=C(NC(=O)C(=C)NC(=O)c1csc(C2=NC3c4csc(n4)C4NC(=O)c5csc(n5)C(C(C)(O)C(C)O)NC(=O)C5CSC(=N5)/C(=C/C)NC(=O)C(C(C)O)NC(=O)c5csc(n5)C3(CC2)NC(=O)C(C)NC(=O)C(=C)NC(=O)C(=C)NC(=O)C(C(C)C)NC2C=Cc3c(C(C)O)cc(nc3C2O)C(=O)OC4C)n1)C(N)=O (stereo not given) | -11.3% (active) | -64.6% (active) | 29.7% | 16.9% | 21.5% | 26.6% | -22.5% (active) | 24.2% | -29.5% (active) | -23.7% (active)
COc1cccc(-c2cc(-c3cccc(NS(C)(=O)=O)c3)nc(N)c2C#N)c1O | 17.1% | -5.49% (active) | 53.7% | 29.3% | 42.6% | -1.4% (active) | 3.03% (active) | 79.8% | 41.3% | 26.7%
COc1cc(CNCCCCCCN2C(=O)c3cccc4cccc(c34)C2=O)ccc1O | 35.3% | 36.3% | 81.5% | 52% | 88.7% | 69% | 85.3% | 89.4% | 78.2% | 74.7%
C=C(Cl)[C@@](Cl)(CBr)CC[C@@H](Br)C(C)(C)Cl | 8.41% (active) | 102% | -78.2% (active) | -5.37% (active) | 1.89% (active) | -48.4% (active) | -81.9% (active) | -66.7% (active) | 89.1% | -63.8% (active)
Cc1[nH]nc2c1C(c1cnn(C)c1)C(C#N)=C(N)O2 (stereo not given) | 93.6% | 95.8% | 117% | 106% | 105% | 105% | 99.3% | 98.3% | 100% | 99.6%
